The text below walks through data of PubChem BioAssay (NCATS).

Inconclusive results are not listed. A number with no mark means an inactive call. Calls come from the whole dose curve; as a rule, active = well fitted inhibition curve with a large enough effect; inconclusive = small, poorly fitted or top-dose-only effect; inactive = no such curve, though single readings can be large or run the other way. Where a SMILES comes first, the peptide text is derived from it. Bridges are numbered along the chain shown (N, C = ends). [ ]: non-standard residue; d: D form. hArg = N=C(N)NCCCC[C@H](N)C(=O)O; Mpa = O=C(O)CCS

The nature of the test: Primary qHTS for inhibitors of La Crosse Virus (LACV) - induced cell death in SH-SY5Y cells (AID 1508616).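 Note: top concentration of the series differs between compounds; 0% = infected DMSO wells and 100% = uninfected DMSO wells.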 Particulars: SH-SY5Y LACV cytopathicity rescue, ATP luminescence, 6 d; series mostly up to 4.29 µM; activity change: at the top concentration. From the text: Assay Provider: Karin Peterson Ph.D.
National Institute of Allergy and Infection Diseases, National Institute of Health
La Crosse Virus (LACV) is a California serogroup mosquito-borne arbovirus, family Peribunyaviridae, which is an endemic pathogen in North America and can induce a rare, life-threatening neurological disease in children. LACV was first isolated in the early 1960s, from a summer "rural encephalitis" case in La Crosse, Wisconsin, USA. Since then, LACV encephalitis cases have been found in more than twenty states, with most cases in the Mississippi and Ohio River basins. The life cycle of LACV is maintained between the vector, the eastern tree-hole mosquito Aedes triseriatus, and vertebrate hosts including eastern gray squirrels (Sciurus carolinensis) and chipmunks (Tamiasstriatus grinseus). […] Most LACV infections in humans are asymptomatic or induce mild clinical symptoms of fever, headache, lethargy and vomiting. However, in some cases LACV can cause severe neuroinvasive disease, including encephalitis, meningitis, and meningoencephalitis, requiring hospitalization. To date, there is neither a licensed vaccine nor a Food and Drug Administration (FDA) approved antiviral therapy available to prevent or treat LACV encephalitis. The primary treatment for viral encephalitis is palliative care due to the lack of therapeutics. In the current study, we conducted a screen of 4,096 FDA approved and bioactive small molecules against LACV, by screening for rescue of LACV-induced cell death in SH-SY5Y cells.
LACV-induced cytopathicity assay
SEQUENCE No. (1,2, 3, etc.); […] (e.g., Cells, Incubation, Reagent, etc.); VALUE and DESCRIPTION.
1. Reagent; 2 uL; Cell solution.
3. Compounds; 23nL; Compound library
4. Reagent; 12 uL; LACV virus
6. Reagent; 24 uL; ATPLite (PerkinElmer)
7. Time; 5 min; Room temperature
8. Detection; Luminescence; View
NOTES (numbers refer to sequence above)
1. Seed 6000 SH-SY5Y cells (ATCC CRL-2266) in 2 microL/well media (DMEM/F12 10% FBS, 1x L-Glutamine, 1x Pyruvate, 1x NEAA, 1x Pen/Strep) in 384-well assay plates (tissue culture treated, white, solid bottom).
2. Incubate at 37 degrees C with 5% CO2 for 24 hr.
3. Dispense 23 nL/well compounds in DMSO via pin transfer.
4. Dispense 12 microL/well of LACV (LACV/human/1978) in media at 0.01 MOI.
5. Incubate at for 6 days at 37C 5% CO2
6. Dispense 24 microL/well of ATPLite 1step Luminescence assay system (PerkinElmer).
7. Incubate for 5 min at room temperature.
8. Read luminescence signal (Viewlux plate reader, PerkinElmer). Data was normalized with DMSO control wells containing LACV as 0%, and DMSO control wells without virus as 100%.
A general note: Quantitative high-throughput screening tests each substance at several concentrations.
As for `O=C(O)C(S)C(S)C(=O)O` (stereo not given), the “activity change” value is 15.2%.
In the case of `O=S1(=O)OC(c2ccc(O)cc2)(c2ccc(O)cc2)c2ccccc21` it was 21.2%; in that of `CC1(c2ccccc2)OC(C(=O)O)=CC1=O` (stereo not given), -7.55%.
Turning to `CCOc1ccccc1O[C@H](c1ccccc1)[C@H]1CNCCO1`, the “activity change” value was 18.2%.
As to `CCCCCCCCCCC(CO)CCCCCCCC` (stereo not given), the “activity change” value was 4.45%.
As for `Nc1ccc(C(=O)Oc2ccccc2)c(O)c1`, the “activity change” value was 7.21%.
Regarding `C[N+]1(C)CCCC(OC(=O)C(O)(c2ccccc2)c2ccccc2)C1` (stereo not given), the “activity change” value is -3.28%.
Take `CC(C)(C)C(=O)OCOC(=O)[C@@H]1N2C(=O)[C@@H](NC(=O)[C@H](N)c3ccccc3)[C@H]2SC1(C)C`: the “activity change” value is 17.9%.
On to `C[N+](C)(C)CC(O)CC(=O)[O-]` (stereo not given), for which the “activity change” value was 7.76%.
The value for `CCCCCCCCCCCCCCCCCCO` was -4.86%; that for `CC(=O)NCc1c(I)c(NC(C)=O)c(I)c(C(=O)O)c1I` was -1.02%.
With `O=C(O)/C=C/c1ccc(Cn2ccnc2)cc1`, the “activity change” value is 3.93%.
The value for `CCCCCC(C)N` (stereo not given) was -13.7%.
In the case of `O=C1c2ccccc2S(=O)(=O)N1CCCCN1CCN(c2ncccn2)CC1` it was 4.75%; in that of `Nc1ccc(S(=O)(=O)c2ccc(N)cc2)cc1`, -3.14%.
Turning to `O=C(Cn1ccnc1[N+](=O)[O-])NCCO`, the “activity change” value was 13.6%.
Consider `NC(=O)N[C@@H](CCC(=O)O)C(=O)O`, for which the “activity change” value was 9.71%.
Turning to `NC(=O)c1ccc([N+](=O)[O-])cc1Cl`, the “activity change” value was -13.3%.
Take `COc1ccc(C(=O)NCc2ccc(OCCN(C)C)cc2)cc1OC`: the “activity change” value was -16.8%.
`O=C1c2cccc(O)c2C(=O)c2c(O)cccc21`: the “activity change” value was -16.8%.
Turning to `CO[C@@]1(NC(=O)C(C(=O)O)c2ccc(O)cc2)C(=O)N2C(C(=O)O)=C(CSc3nnnn3C)CO[C@@H]21` (stereo not given in full), the “activity change” value is -11.4%.
The value for `CN1CCCN=C1COC(=O)C(O)(c1ccccc1)C1CCCCC1` (stereo not given) was 31.4%; that for `O=C(O)c1ccc(OCCCOc2ccc(C(=O)O)cc2)cc1` was -0.743%; that for `CC(=O)N[C@@H](CC(C)C)C(=O)O` was -4.78%.
For the molecule `CN1C[C@@H]2C[C@H]1CN2c1cc2c(cc1F)c(=O)c(C(=O)O)cn2C1CC1`, the “activity change” value was 17.4% [at 1.78 µM].
With `CN/C(=C\[N+](=O)[O-])NCCSCc1csc(CN(C)C)n1`, the “activity change” value was 20%.
In the case of `CCc1cccc(CC)c1NC(=O)CN(CC(=O)O)CC(=O)O`, the “activity change” value was -3.33%.
As for `Cc1ccccc1N=Nc1ccc(N=Nc2c(O)ccc3ccccc23)c(C)c1`, the “activity change” value is 2.64%.
For `CCCNC(C)C(=O)Nc1c(C)csc1C(=O)OC` (stereo not given), the “activity change” value is -5.51%.
For the molecule `C[C@@H](N)C(=O)O`, the “activity change” value was -4.91%.
For the molecule `COc1ccc(Cc2cnc(N)nc2N)cc1OC`, the “activity change” value is 4.32%.
As to `Cc1cc(OI)c(C(C)C)cc1-c1cc(C(C)C)c(OI)cc1C`, the “activity change” value was 35.6%.
Take `CC1(C)S[C@@H]2[C@H](NC(=O)C(C(=O)O)c3ccccc3)C(=O)N2[C@H]1C(=O)O` (stereo not given in full): the “activity change” value is 12.4%.
In the case of `NC(=O)[C@@H]1CSSCCC(=O)N[C@@H](CCCCN=C(N)N)C(=O)NCC(=O)N[C@@H](CC(=O)O)C(=O)N[C@@H](Cc2c[nH]c3ccccc23)C(=O)N2CCC[C@H]2C(=O)N1` ([Mpa][hArg]GDWPC-NH2; disulfide 1-7) it was 0.746%; in that of `C=CCSCC1Nc2cc(Cl)c(S(N)(=O)=O)cc2S(=O)(=O)N1` (stereo not given), 8.05%; in that of `CCCCOC(=O)c1ccc(N)cc1`, -5.57%.
In the case of `COc1cc(O)cc(O)c1` it was 2.27%; in that of `OCCN1C[C@H](O)[C@@H](O)[C@H](O)[C@H]1CO`, 10.2%; in that of `CC(=O)N(CC(O)CO)c1c(I)c(C(=O)NCC(O)CO)c(I)c(C(=O)NCC(O)CO)c1I` (stereo not given), 47.2%.
Regarding `Nc1ccncc1N`, the “activity change” value was -4.03%.
